Results reported in PubChem BioAssay (NCATS).
“And” between values parts separate entries of the source, which are not always exact repeats. Identical values can stand only once. Records with an inconclusive call do not appear. The source made the active and inactive calls. Unless noted, calls follow the shape of the dose curve; as a rule, active = well fitted curve in the direction sought with a large enough effect; inconclusive = small, poorly fitted or top-dose-only effect, or another doubt; inactive = no such curve, though single readings can be large; an effect the other way counts as inactive or inconclusive.

Legend:
[1] = Validation screen for small molecules that induce DNA re-replication in SW480 colon adenocarcinoma cells (AID 504364); also: potency is read from the fitted curve at half-maximal effect
Outline: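 SW480 cells seeded at 250 per well were exposed to compound or DMSO for 48 hr at 37 C, 5% CO2, then stained with Hoechst for 40 min. DNA content per nucleus was imaged (405 nm ex, 500-530 nm em).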

[2] = target: Peptidyl-prolyl cis-trans isomerase NIMA-interacting 1 (Homo sapiens) (UniProt Q13526); test: qHTS Validation Assay to Find Inhibitors of Pin1 (AID 504536; active = well fitted inhibition curve with a large enough effect in the polarisation, with a control signal flat, not every such curve was filed as active; the % refers to the polarisation; also: potency is read from the fitted curve at half-maximal effect)
Outline: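 Fluorescence polarization competition: compounds (titration) displace HiFluor-488-labeled Pin1-1b peptide from Pin1 (0.3 uM final) in pH 7.5 HEPES buffer with DTT, 10 min at room temperature; %Activity normalized to no-enzyme wells, curves fitted.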

[3] = target: Phosphoglycerate kinase, glycosomal (Trypanosoma brucei brucei) (UniProt P07378); test: qHTS Validation Assay to Find Inhibitors of Phosphoglycerate Kinase (AID 504547); also: potency is read from the fitted curve at half-maximal effect
Outline: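 PGK activity was coupled to GAPDH (100nM final), which generates the unstable substrate 1,3-bisphosphoglycerate in-well. Reactions ran 60 minutes at room temperature in 100mM TEA pH 7.6, 5mM MgCl2, 0.01% Tween-20, then Kinase-Glo Plus luminescence was read.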

[4] = target: phosphoglycerate mutase (Leishmania major) (UniProt Q4Q090); test: qHTS Validation Assay to Find Inhibitors of Phosphoglycerate Mutase (AID 504548); conditions: Potency: inhibition qHTS; also: potency is read from the fitted curve at half-maximal effect
Outline: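 Inhibition of L. major PGAM was assessed by Kinase-GloPlus luminescence following a 45-minute room-temperature reaction with enzyme at 1.25nM final.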

[5] = target: Ubiquitin carboxyl-terminal hydrolase 1 (Homo sapiens) (UniProt O94782); test: Inhibitors of USP1/UAF1: Pilot qHTS (AID 504865); also: nearly all actives have a fitted effect of over 35% in size; also: potency is read from the fitted curve at half-maximal effect
Outline: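 Kinetic fluorescence assay: 1nM USP1/UAF1, 15 min compound preincubation, then 150nM Ub-Rho; 480/540 nm.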

[6] = qHTS for Inhibitors of ATXN expression: Validation (AID 588378); also: nearly all actives have a fitted effect of over 75% in size; also: potency is read from the fitted curve at half-maximal effect
Outline: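 Validation of ATXN2 expression inhibitors uses a cell-based luciferase fusion reporter in HEK293 cells, with 24 h compound exposure and paired viability (fluorescence) and reporter (luminescence) end-point reads.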

[7] = qHTS for Inhibitors of ATXN expression: Validation of Cytotoxic Assay (AID 588349); also: potency is read from the fitted curve at half-maximal effect
Outline: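 HEK293 cells were dosed with titrated compounds for 72 hr at 37 degrees C. Viability was read by CellTiter Glo luminescence, with intracellular ATP as the marker of cell survival.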

[8] = target: DNA dC->dU-editing enzyme APOBEC-3G (Homo sapiens) (UniProt Q9HC16); test: qHTS for inhibitors of Vif-A3G interactions: Validation (AID 588379); also: potency is read from the fitted curve at half-maximal effect
Outline: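 HeLa cells stably expressing Vif and A3G-eYFP, 700 cells/well, incubated overnight at 37 deg C, then exposed to compound overnight at 37 deg C. Inhibition of Vif-mediated degradation read as increased yellow fluorescence (Ex 488/Em 500-530) by laser-scanning cytometry.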

[9] = target: Estrogen receptor (Homo sapiens) (UniProt P03372); test: qHTS assay for small molecule antagonists of estrogen receptor alpha signaling (AID 588513; active = well fitted curve in the direction sought with a large enough effect in the signal ratio, with a control signal flat, not every such curve was filed as active; the % refers to the signal ratio)
Outline: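 Cells were plated at 5000/well and incubated 4 h at 37 C. Compounds were added as 1:2 dilution series, duplicates. 17-beta-estradiol (0.5nM final) was added for 18 h before CCF4 detection.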

[10] = target: Estrogen receptor (Homo sapiens) (UniProt P03372); test: qHTS assay for small molecule agonists of estrogen receptor alpha signaling (AID 588514; calls by dose curve; also: nearly all actives have a fitted effect of over 70% in size)
Outline: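 ER-alpha-UAS-bla GripTite HEK 293 cells in medium with 2% charcoal/dextran-treated FBS were treated with compound titrations at 37 C for 18 hrs; beta-lactamase reporter read by CCF4 fluorescence after 2 hrs at RT.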

Measured: Potency

Sequence of Phosphoglycerate kinase, glycosomal (Trypanosoma brucei brucei) (P07378 whole entry, looked up): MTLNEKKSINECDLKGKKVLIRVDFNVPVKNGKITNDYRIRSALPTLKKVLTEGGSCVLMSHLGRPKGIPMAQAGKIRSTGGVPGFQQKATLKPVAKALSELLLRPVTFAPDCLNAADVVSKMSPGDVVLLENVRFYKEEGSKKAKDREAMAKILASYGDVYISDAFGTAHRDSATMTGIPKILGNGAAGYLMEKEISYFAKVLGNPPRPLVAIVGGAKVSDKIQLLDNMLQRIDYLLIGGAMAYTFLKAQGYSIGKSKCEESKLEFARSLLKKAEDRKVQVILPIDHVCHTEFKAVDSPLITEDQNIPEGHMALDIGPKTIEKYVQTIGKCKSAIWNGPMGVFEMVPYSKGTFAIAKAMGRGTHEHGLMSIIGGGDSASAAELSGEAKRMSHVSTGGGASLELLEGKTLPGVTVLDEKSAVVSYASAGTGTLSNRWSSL
Sequence of DNA dC->dU-editing enzyme APOBEC-3G (Homo sapiens) (Q9HC16 whole entry, looked up): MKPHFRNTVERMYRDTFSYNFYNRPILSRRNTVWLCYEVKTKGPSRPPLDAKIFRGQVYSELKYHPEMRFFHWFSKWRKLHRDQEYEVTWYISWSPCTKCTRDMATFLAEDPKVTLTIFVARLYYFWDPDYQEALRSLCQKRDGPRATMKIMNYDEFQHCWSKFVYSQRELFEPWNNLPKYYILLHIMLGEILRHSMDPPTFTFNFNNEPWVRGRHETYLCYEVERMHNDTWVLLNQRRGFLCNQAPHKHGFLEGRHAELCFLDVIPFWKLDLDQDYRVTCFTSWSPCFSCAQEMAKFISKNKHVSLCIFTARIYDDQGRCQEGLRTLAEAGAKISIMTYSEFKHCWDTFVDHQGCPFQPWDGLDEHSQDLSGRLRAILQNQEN
Sequence of Peptidyl-prolyl cis-trans isomerase NIMA-interacting 1 (Homo sapiens) (Q13526 whole entry, looked up): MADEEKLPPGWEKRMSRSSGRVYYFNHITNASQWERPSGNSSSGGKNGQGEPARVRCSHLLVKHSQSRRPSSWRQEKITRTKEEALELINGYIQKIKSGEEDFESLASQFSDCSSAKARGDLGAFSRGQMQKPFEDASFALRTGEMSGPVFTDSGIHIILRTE
Sequence of Estrogen receptor (Homo sapiens) (P03372 whole entry, looked up): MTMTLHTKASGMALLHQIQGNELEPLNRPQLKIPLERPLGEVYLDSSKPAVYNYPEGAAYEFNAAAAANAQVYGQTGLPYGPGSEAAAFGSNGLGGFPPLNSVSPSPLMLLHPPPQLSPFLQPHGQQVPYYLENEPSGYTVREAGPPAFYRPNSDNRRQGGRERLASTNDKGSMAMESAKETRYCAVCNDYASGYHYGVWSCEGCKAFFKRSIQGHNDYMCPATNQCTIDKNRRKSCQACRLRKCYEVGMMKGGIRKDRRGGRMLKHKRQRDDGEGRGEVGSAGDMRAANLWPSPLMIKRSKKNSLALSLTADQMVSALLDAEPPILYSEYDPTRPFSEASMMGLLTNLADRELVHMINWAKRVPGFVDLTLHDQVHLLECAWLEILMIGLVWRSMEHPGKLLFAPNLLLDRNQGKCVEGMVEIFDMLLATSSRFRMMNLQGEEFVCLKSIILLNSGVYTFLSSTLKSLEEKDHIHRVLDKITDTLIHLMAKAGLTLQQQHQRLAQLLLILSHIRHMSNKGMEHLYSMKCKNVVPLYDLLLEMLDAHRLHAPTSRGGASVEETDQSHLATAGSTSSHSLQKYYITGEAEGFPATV
Sequence of phosphoglycerate mutase (Leishmania major) (Q4Q090 1-553): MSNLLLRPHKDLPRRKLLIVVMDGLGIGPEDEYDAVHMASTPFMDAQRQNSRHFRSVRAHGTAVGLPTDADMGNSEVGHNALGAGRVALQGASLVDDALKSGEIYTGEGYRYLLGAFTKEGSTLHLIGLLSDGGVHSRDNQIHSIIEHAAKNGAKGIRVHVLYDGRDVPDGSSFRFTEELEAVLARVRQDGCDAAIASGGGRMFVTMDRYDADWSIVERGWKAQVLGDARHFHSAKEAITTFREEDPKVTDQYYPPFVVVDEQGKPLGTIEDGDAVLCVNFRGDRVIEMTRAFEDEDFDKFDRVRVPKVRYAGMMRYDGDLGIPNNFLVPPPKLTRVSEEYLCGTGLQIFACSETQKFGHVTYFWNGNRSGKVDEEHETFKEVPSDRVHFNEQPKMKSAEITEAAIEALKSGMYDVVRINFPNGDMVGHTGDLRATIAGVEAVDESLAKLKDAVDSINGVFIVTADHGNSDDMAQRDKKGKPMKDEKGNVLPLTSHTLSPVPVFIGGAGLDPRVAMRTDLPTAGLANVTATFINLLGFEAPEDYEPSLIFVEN
Sequence of Ubiquitin carboxyl-terminal hydrolase 1 (Homo sapiens) (O94782 whole entry, looked up): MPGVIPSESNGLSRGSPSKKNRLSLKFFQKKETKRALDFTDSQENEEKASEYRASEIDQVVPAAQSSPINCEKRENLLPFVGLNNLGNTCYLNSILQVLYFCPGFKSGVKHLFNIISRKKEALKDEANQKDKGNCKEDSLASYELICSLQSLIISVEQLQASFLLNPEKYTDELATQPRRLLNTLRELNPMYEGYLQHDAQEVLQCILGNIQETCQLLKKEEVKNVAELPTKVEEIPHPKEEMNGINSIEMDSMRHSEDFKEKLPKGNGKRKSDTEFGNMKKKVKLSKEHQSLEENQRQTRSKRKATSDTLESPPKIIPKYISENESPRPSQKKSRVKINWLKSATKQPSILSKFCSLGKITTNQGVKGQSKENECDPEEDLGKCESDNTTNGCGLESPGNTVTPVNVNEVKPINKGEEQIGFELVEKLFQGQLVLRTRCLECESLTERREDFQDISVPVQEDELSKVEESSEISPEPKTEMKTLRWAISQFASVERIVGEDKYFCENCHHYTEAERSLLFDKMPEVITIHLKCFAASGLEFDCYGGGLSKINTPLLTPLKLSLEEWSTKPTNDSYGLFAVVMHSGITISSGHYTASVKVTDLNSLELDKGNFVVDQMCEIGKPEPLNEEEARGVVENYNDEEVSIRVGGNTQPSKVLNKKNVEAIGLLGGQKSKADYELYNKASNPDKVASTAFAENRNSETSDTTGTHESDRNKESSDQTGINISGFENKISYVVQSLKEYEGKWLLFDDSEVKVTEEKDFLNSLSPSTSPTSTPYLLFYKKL

c1cnc2c(c1)ccc1cccnc12
inactive: [1] | [2] | [3] | [4] | [5]
active: [6] 3.55 µM

CN(C)c1ccc(/C=C2\C(=O)Nc3ccccc32)cc1
not listed: [8] | [9] | [10]
inactive: all other assays above

NC[C@@H]1O[C@H](C23CC4CC(CC(C4)C2)C3)Cc2c1ccc(O)c2O
active: [7] 31.6 µM | [6] 20 µM
inactive: [1] | [2] | [3] | [4] | [5]

C=CC(N)CCC(=O)O (centres undefined)
not listed: [8] | [9] | [10]
inactive: all other assays above

CC1(C)CCC=[N+]1[O-]
not listed: [8] | [9] | [10]
inactive: all other assays above

COc1cc2c(CCNC(C)=O)c[nH]c2cc1Cl
not listed: [9] | [10]
inactive: all other assays above

CN(C)C(N)=NCCC[C@H](N)C(=O)O
not listed: [8] | [9] | [10]
inactive: all other assays above

CCCn1c(=O)c2[nH]c(-c3ccc(OCC(=O)NCCN)cc3)nc2n(CCC)c1=O
inactive: [1] | [2] | [3] | [4] | [5] | [6]

NC(=O)C(=O)O
not listed: [8] | [9] | [10]
inactive: all other assays above

NCCSSCCN
not listed: [8] | [9] | [10]
inactive: all other assays above

CN(C)c1nc2c(Br)c(Br)c(Br)c(Br)c2[nH]1
not listed: [8] | [9] | [10]
inactive: all other assays above

C[C@@H](NC(=O)/C(C#N)=C/c1ccc(O)c(O)c1)c1ccccc1
not listed: [7] | [9] | [10]
inactive: all other assays above

O=C(O)CC[C@@H](C(=O)O)N1C(=O)c2ccccc2C1=O
not listed: [8] | [9] | [10]
inactive: all other assays above

COc1cccc(OC)c1OCCNCC1COc2ccccc2O1 (centres undefined)
not listed: [8] | [9] | [10]
inactive: all other assays above

O=C(O)c1cc(=O)c2c(Cl)cc(Cl)cc2[nH]1
not listed: [9] | [10]
inactive: all other assays above

Cc1ccc(C(=O)O[C@H](C(=O)O)[C@@H](OC(=O)c2ccc(C)cc2)C(=O)O)cc1 (tested in a mixture with another compound)
not listed: [8] | [9] | [10]
inactive: all other assays above

Clc1ccc(N2CCN(Cc3c[nH]c4ncccc34)CC2)cc1
active: [5] 50.1 µM
not listed: [6] | [9] | [10]
inactive: all other assays above

CNCC[C@H](Oc1ccc(C(F)(F)F)cc1)c1ccccc1
inactive: [1] | [2] | [3] | [4] | [5] | [8]

OCC1O[C@H](O)C(Cl)C(O)C1O (some centres undefined)
not listed: [8] | [9] | [10]
inactive: all other assays above

C[N+](C)(CCCCCC[N+](C)(C)CCCN1C(=O)c2cccc3cccc(c23)C1=O)CCCN1C(=O)c2cccc3cccc(c23)C1=O
not listed: [8] | [9] | [10]
inactive: all other assays above

Cc1cc(NC(=O)Nc2ccc3c(ccn3C)c2)sn1
not listed: [7] | [9] | [10]
inactive: all other assays above

NCCNC(=O)c1ncsc1-c1cccc(F)c1
not listed: [8] | [9] | [10]
inactive: all other assays above

O=c1[nH]c2cc([N+](=O)[O-])c([N+](=O)[O-])cc2[nH]c1=O
not listed: [9] | [10]
inactive: all other assays above

Oc1cc(O)cc(/C=C/c2ccc(O)c(O)c2)c1
inactive: [1] | [2] | [4] | [5] | [6]
active: [3] 23.9 µM

CN1CCc2cc(NC(=O)Nc3cccnc3)ccc21
not listed: [8] | [9] | [10]
inactive: all other assays above

c1ccc(-c2ccccn2)nc1
not listed: [8] | [9] | [10]
inactive: all other assays above

NCCCCCCCCCCN
inactive: [1] | [2] | [3] | [4] | [5] | [6]

O=C(O)c1cc(=O)c2ccccc2[nH]1
not listed: [9] | [10]
inactive: all other assays above

N[C@@H](CC(=O)O)C(=O)O
not listed: [9] | [10]
inactive: all other assays above

CC(C)NC[C@H](O)COc1cccc2[nH]ccc12
not listed: [9] | [10]
inactive: all other assays above

CN1CCC[C@H]1c1cccnc1
inactive: all assays above

O=S(=O)(c1cccc2c(I)cccc12)N1CCCNCC1
active: [6] 12.6 µM
inactive: [1] | [2] | [3] | [4] | [5]

O=C(O)/C=C/C(O)c1ccc(Cl)cc1 (centres undefined)
inactive: [1] | [3] | [4] | [5] | [7] | [6]

O=C(Nc1cccc(C(=O)Nc2ccc(S(=O)(=O)O)c3cc(S(=O)(=O)O)cc(S(=O)(=O)O)c23)c1)Nc1cccc(C(=O)Nc2ccc(S(=O)(=O)O)c3cc(S(=O)(=O)O)cc(S(=O)(=O)O)c23)c1
active: [2] 6.75 µM | [5] 28.2 µM and 12.6 µM
inactive: [1] | [4] | [7] | [6] | [8]

C#CCN1C(C)=C(C(=O)OC)C(c2cccc([N+](=O)[O-])c2)C(C(=O)OCC)=C1C (centres undefined)
inactive: [1] | [2] | [3] | [4] | [7] | [6]

O=c1[nH]c2cc(C(F)(F)F)ccc2n1-c1cc(C(F)(F)F)ccc1O
inactive: [1] | [2] | [3] | [4] | [7] | [6]

COC(=O)c1c(C)[nH]c(C)c1C(=O)c1ccccc1Cc1ccccc1
not listed: [5] | [9] | [10]
inactive: all other assays above

CC[C@@H](C)[C@H]1O[C@]2(CC[C@H]1C)C[C@@H]1C[C@@H](CC=C(C)[C@@H](O[C@H]3C[C@H](OC)[C@@H](O[C@H]4C[C@H](OC)[C@@H](O)[C@H](C)O4)[C@H](C)O3)[C@@H](C)C=CC=C3CO[C@@H]4[C@H](O)C(C)=C[C@@H](C(=O)O1)[C@]34O)O2
inactive: [2] | [3] | [4]

Brc1c(Br)c(Br)c2n[nH]nc2c1Br
inactive: [1] | [2] | [3] | [4] | [7]

O=Nc1ccc2oc(=O)ccc2c1
inactive: [2] | [3] | [4]

COc1ccc(/C=C/C(=O)Nc2ccccc2C(=O)O)cc1OC
inactive: [1] | [2] | [3] | [4] | [7]

O=C(c1cc(O)c(O)c([N+](=O)[O-])c1)c1ccccc1F
inactive: [1] | [4] | [5] | [7] | [6]

O=C1O/C(=C/Br)CCC1c1cccc2ccccc12 (centres undefined)
inactive: [1] | [2] | [3] | [4]
active: [7] 31.6 µM | [6] 25.1 µM

O=C(O)c1cc([N+](=O)[O-])ccc1NCCCc1ccccc1
inactive: [1] | [2] | [3] | [4] | [6] | [8]

CC(C)(C=O)Cc1cc(C(C)(C)C)c(O)c(C(C)(C)C)c1
inactive: [1] | [2] | [3] | [4] | [5] | [8]

CCCCCC(O)c1cccc(OCc2ccc3ccccc3n2)c1 (centres undefined)
inactive: [1] | [3] | [4]

N.N.O=C(O)C1(C(=O)O)CCC1.[Pt]
inactive: [1] | [7] | [6]
active: [5] 28.2 µM

CC(C)NCC(O)COc1cccc2ccccc12 (centres undefined)
inactive: [1] | [2] | [5]

COc1ccccc1N1CCN(CCCCNS(=O)(=O)c2cccc3c(N(C)C)cccc23)CC1
active: [1] 14.6 µM
inactive: [3] | [4] | [5]

CC(C)ON([C@@H](C(=O)NO)C(C)C)S(=O)(=O)c1ccc(-c2ccccc2)cc1
inactive: [2] | [3] | [4]

Cc1ccc(O)c(N=Nc2ccccc2)n1
active: [3] 10.7 µM | [4] 10.7 µM | [8] 10.6 µM
inactive: [1] | [2]

CN=c1nc(-c2ccccc2)n(-c2ccccc2)s1
inactive: [1] | [2] | [3] | [5]

COc1ccc(NC(=O)/C=C/c2ccc(Cl)cc2)cc1
inactive: [1] | [2] | [6]

Cn1cc(C2=C(c3ccc(Cl)cc3Cl)C(=O)NC2=O)c2ccccc21
inactive: [1] | [3] | [4] | [7] | [6]
active: [5] 23.8 µM | [8] 2.99 µM

Ic1ccc(N2CCN(Cc3c[nH]c4ncccc34)CC2)cc1
active: [5] 50.1 µM
inactive: [1] | [3] | [4]

Oc1ccccc1O
inactive: [1] | [2] | [4] | [5]

N#C/C(=C\c1ccc(O)c(O)c1)C(=O)NCc1ccccc1
inactive: [1] | [3] | [4] | [6] | [8]

CC12C(=O)OC(=O)C1(C)C1CCC2O1 (centres undefined)
inactive: [1] | [2] | [3] | [4] | [5] | [8]

CCCCCCCCCCCCCCCC(=O)OC(CC(=O)O)C[N+](C)(C)C (centres undefined)
active: [5] 50.1 µM
inactive: [2] | [3] | [4]

O=C(O)[C@@H]1C[C@@H](C(=O)O)N1
not listed: [2] | [9] | [10]
inactive: all other assays above

CCCCCCCCCCCCCCCCCC(=O)OC(CC(=O)O)C[N+](C)(C)C (centres undefined)
inactive: [2] | [3] | [4] | [6]
active: [1] 11.6 µM
